For 22 molecules, Potency results are on record in PubChem BioAssay (NCATS).

Assay [1] can be described thus: Quantitative High-Throughput drug screen in 47 multiple myeloma cell lines against the NCATS MIPE library collection: FR4_PLB cell viability assay (AID 1918924; further: nearly all actives have a fitted effect of over 35% in size; further: potency means the concentration at half of the fitted maximal effect). Conditions: FR4_PLB myeloma cells viability, CellTiter-Glo ATP, 48 h; series mostly up to 45.8 µM. Summed up: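 Inhibition of cell viability is measured here. Each line was plated at 500 cells per well, treated with MIPE 4.0 drugs, kept 48 hours at 37C, then assayed for ATP content by CellTiter-Glo luminescence.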
For orientation: In ATP-based viability assays light output follows the ATP content of the culture.

A short description of assay [2]: Quantitative High-Throughput drug screen in 47 multiple myeloma cell lines against the NCATS MIPE library collection: EJM_DSMZ cell viability assay (AID 1918926; further: nearly all actives have a fitted effect of over 30% in size; further: potency means the concentration at half of the fitted maximal effect). Conditions: EJM myeloma cell viability, CellTiter-Glo ATP, 48 h; series mostly up to 45.8 µM. Summed up:
(§1)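 Luminescent ATP measurement with CellTiter-Glo gives viability, scaled between DMSO-only wells (100%) and media-only wells (0%). Cells, 500 per well, faced library compounds for 48 hours at 37C.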

The nature of assay [3]: Quantitative High-Throughput drug screen in 47 multiple myeloma cell lines against the NCATS MIPE library collection: AMO1_DSMZ cell viability assay (AID 1918927; further: nearly all actives have a fitted effect of over 30% in size; further: potency means the concentration at half of the fitted maximal effect). Particulars: AMO1 myeloma cells viability, CellTiter-Glo ATP luminescence, 48 h; series mostly up to 45.8 µM. The method, boiled down: as §1
The nature of assay [4]: Quantitative High-Throughput drug screen in 47 multiple myeloma cell lines against the NCATS MIPE library collection: ARD_JJKsccE7 cell viability assay (AID 1918929; further: potency means the concentration at half of the fitted maximal effect). Conditions: ARD myeloma cell line viability, CellTiter-Glo, 48 h; series mostly up to 45.8 µM. Summed up:
as §1

Assay [5] is described as follows: Quantitative High-Throughput drug screen in 47 multiple myeloma cell lines against the NCATS MIPE library collection: ARP1_JJKsccF8 cell viability assay (AID 1918928; further: nearly all actives have a fitted effect of over 40% in size; further: potency means the concentration at half of the fitted maximal effect). Conditions: ARP1 myeloma cells viability, CellTiter-Glo ATP, 48 h; series mostly up to 45.8 µM. The method, boiled down: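 ATP readout (CellTiter-Glo), 48 h drug incubation, 37 °C/5% CO2, 500 cells per well; normalisation to DMSO (100%) and media-only (0%) controls.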

A short description of assay [6]: Quantitative High-Throughput drug screen in 47 multiple myeloma cell lines against the NCATS MIPE library collection: Delta47_JCRB cell viability assay (AID 1918925; further: nearly all actives have a fitted effect of over 45% in size). Conditions: Delta47 myeloma viability, CellTiter-Glo ATP, 48 h; series mostly up to 45.8 µM. Summed up:
as §1

Results filed as inconclusive are left out. Active and inactive are the calls of the source. The call rests on the fitted dose curve; in most records, active means well fitted cell-killing curve with a large enough effect; inconclusive means small, poorly fitted or top-dose-only effect, or effect the other way; inactive means no such curve, though single readings can be large or run the other way.

On to `COC(=O)[C@@H]1CC2=CC(=O)CC[C@]2(C)[C@@]23O[C@@H]2C[C@@]2(C)[C@H](CC[C@@]24CCC(=O)O4)[C@@H]13`, for which the Potency result in assay [1], in assay [2], in assay [3] and in assay [4] was “inactive” throughout.

Take `CON=C(C(=O)N[C@@H]1C(=O)N2C(C(=O)O)=C(CSC(=O)c3ccco3)CS[C@H]12)c1csc(N)n1`: the Potency result in assay [1], in assay [2] and in assay [3] was “inactive” throughout.

For `COc1cccc2c1C(=O)c1c(O)c3c(c(O)c1C2=O)C[C@@](O)(C(=O)CO)C[C@@H]3O[C@H]1C[C@H](N)[C@@H](O)[C@H](C)O1`, the Potency is 0.743 µM (active) in assay [1]; 0.59 µM (active) in assay [2]; 1.18 µM (active) in assay [3]; 0.469 µM (active) in assay [5]; 2.64 µM (active) in assay [4].

On to `Nc1nc(N)c2nc(-c3cccc(O)c3)c(-c3cccc(O)c3)nc2n1`, for which the Potency in assay [1] is 10.5 µM (active); in assay [2] it was 18.7 µM (active); in assay [3], 7.43 µM (active); in assay [5], 20.9 µM (active); in assay [4], 8.33 µM (active).

As for `Cc1ccc(O)c(C(CCN(C(C)C)C(C)C)c2ccccc2)c1` (stereo not drawn), the Potency entry in assay [1], in assay [3], in assay [5] and in assay [4] was “inactive” throughout. In assay [2], the Potency is 0.0017 µM (active).

Consider `CN(C)CCN1C(=O)c2cccc3cc(N)cc(c23)C1=O`, for which the Potency in assay [1] was 23.5 µM (active); in assay [2], 23.5 µM (active); in assay [3] it was 4.18 µM (active); in assay [5] it was 20.9 µM (active); in assay [4] it was 29.6 µM (active).

As for `COC1=C(OC)C(=O)C(CC=C(C)CCC=C(C)CCC=C(C)CCC=C(C)CCC=C(C)CCC=C(C)CCC=C(C)CCC=C(C)CCC=C(C)CCC=C(C)C)=C(C)C1=O`, the Potency entry in assay [1], in assay [2], in assay [3], in assay [5] and in assay [4] was “inactive” in each case.

Regarding `C[C@H](CCC(=O)O)[C@H]1CCC2C3C[C@H](O)[C@@H]4C[C@H](O)CC[C@]4(C)C3CC[C@@]21C` (stereo partly drawn), the Potency entry in assay [1], in assay [2], in assay [3] and in assay [5] was “inactive” throughout.

For the molecule `CON=C(C(=O)N[C@@H]1C(=O)N2C(C(=O)O)=C(Cn3ccc(=N)n3CCO)CS[C@H]12)c1csc(N)n1`, the Potency entry in assay [1], in assay [2], in assay [3] and in assay [4] was “inactive” throughout.

On to `O=C(NNC(=O)c1ccc(CNS(=O)(=O)c2ccc(F)c(Cl)c2)cc1)c1ccccc1`, for which the Potency result in assay [1], in assay [2], in assay [3], in assay [5] and in assay [4] was “inactive” throughout.

Take `COC(=O)[C@H](CCCN=C(N)N)NS(=O)(=O)c1ccc(C)cc1`: the Potency result in assay [1], in assay [2], in assay [3], in assay [5] and in assay [4] was “inactive” throughout.

For the molecule `C=CCNc1c(O)cc2c(O)c1C[C@@H](C)C[C@H](OC)[C@@H](O)[C@@H](C)C=C(C)[C@H](OC(N)=O)[C@@H](OC)C=CC=C(C)C(=O)N2`, the Potency in assay [1] was 0.372 µM (active); in assay [2] it was 1.05 µM (active); in assay [3] it was 0.148 µM (active); in assay [5], 0.148 µM (active); in assay [4], 0.0743 µM (active).

As to `COc1ccnc2[nH]cc(C(=O)C(=O)N3CCN(C(=O)c4ccccc4)C[C@@H]3C)c12`, the Potency result in assay [1], in assay [2] and in assay [3] was “inactive” each time. Moreover, the Potency in assay [5] is 16.6 µM (active).

Turning to `CC(=O)N[C@@H]1[C@H](O[C@@H]2c3ccc(c(Cl)c3)Oc3cc4cc(c3O[C@H]3O[C@H](CO)[C@@H](O)[C@H](O)[C@H]3NC(=O)CCCCCCCC(C)C)Oc3ccc(cc3Cl)C[C@H]3NC(=O)[C@H](N)c5ccc(O)c(c5)Oc5cc(O)cc(c5)[C@H](NC3=O)C(=O)N[C@H]4C(=O)N[C@H]3C(=O)N[C@@H]2C(=O)N[C@@H](C(=O)O)c2cc(O)cc(O[C@H]4O[C@H](CO)[C@@H](O)[C@H](O)[C@H]4O)c2-c2cc3ccc2O)O[C@H](CO)[C@@H](O)[C@@H]1O`, the Potency result in assay [1], in assay [2], in assay [3], in assay [5] and in assay [4] was “inactive” each time.

Turning to `CC(C)C[C@H](NC(=O)CNC(=O)c1cc(Cl)ccc1Cl)B1OC(=O)CC(CC(=O)O)(C(=O)O)O1` (stereo partly drawn), the Potency was 0.0418 µM (active) in assay [1], 0.0833 µM (active) in assay [2], 0.0332 µM (active) in assay [5] and 0.0526 µM (active) in assay [4].

On to `COC(=O)C1C2CC3c4[nH]c5cc(OC)ccc5c4CCN3CC2CC(OC(=O)c2cc(OC)c(OC)c(OC)c2)C1OC` (stereo not drawn), for which the Potency is 3.72 µM (active) in assay [1], 20.9 µM (active) in assay [3] and 20.9 µM (active) in assay [4].

For `O=c1[nH]c(=O)n([C@H]2C[C@@H](O)[C@@H](CO)O2)cc1C=CBr`, the Potency result in assay [6], in assay [2], in assay [3] and in assay [5] was “inactive” throughout.

Turning to `C[C@@H](Oc1ccc2[nH]nc(C=Cc3cnn(CCO)c3)c2c1)c1c(Cl)cncc1Cl`, the results for the Potency in assay [1], in assay [2] and in assay [5] were 26.4 µM (active), 4.18 µM (active) and 5.26 µM (active), respectively. Moreover, the Potency result in assay [4] was “inactive”.

In the case of `C[N+](C)([O-])CCNc1ccc(NCC[N+](C)(C)[O-])c2c1C(=O)c1c(O)ccc(O)c1C2=O`, the Potency entry in assay [1], in assay [3] and in assay [5] was “inactive” throughout.

Regarding `C[C@]12C=CC(=O)N[C@@H]1CC[C@H]1[C@H]3CC[C@@H](C(=O)Nc4cc(C(F)(F)F)ccc4C(F)(F)F)[C@@]3(C)CC[C@@H]12`, in assay [1], the Potency was 18.7 µM (active). The Potency entry in assay [3] and in assay [4] was “inactive” in each case.

Turning to `COc1ccc2cc([S+]([O-])Cc3ncc(C)c(OC)c3C)nc2c1`, the Potency result in assay [1], in assay [2], in assay [5] and in assay [4] was “inactive” each time.

With `CC[C@H](CC[C@@H](C)[C@H]1CC[C@H]2[C@@H]3CC=C4C[C@@H](O)CC[C@]4(C)[C@@H]3CC[C@]12C)C(C)C`, the Potency entry in assay [1], in assay [3], in assay [5] and in assay [4] was “inactive” each time.
